# High-throughput results: PubChem BioAssay, National Center for Advancing Translational Sciences (NCATS)
# Cycloheximide cs – counter-screen hit for Shiga toxin inhibitors, cycloheximide; cell reporter, cycloheximide protein synthesis inhibition counterscreen; max response, %; 300,000 compounds, 12% hits; AID 2314; in the data active = max response mostly above about 13%, no sharp cut-off; inactive = mostly below about 14%; note: read at 38.3 µM for the half of the compounds with a filed dose; 0% is about no effect
# HCMV antiviral – human cytomegalovirus inhibition; HFF cells, HCMV-luciferase reporter, 72 h; active compounds read low; activity change, negative = inhibition, % at 57.5 µM; 410,000 compounds, 4.5% hits; in the data active = activity change below about -60%; inconclusive = no clear call, values can overlap the other calls; inactive = above about -39%; note: % is set by controls: 0 for no effect and ±100 for the full control effect
#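 Two-dose cell screen: HFF monolayers treated with compounds and infected with luciferase-expressing HCMV at 1 PFU/cell, 72 h at 37C, then lysed for luciferase measurement.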
# Pf growth 96h – P. falciparum growth inhibition at 96 hours | AID 504834 | P. falciparum luciferase reporter growth, 96 h | Potency, µM (titrated, usually from 28.7 µM), inactives show top-dose activity change, negative = inhibition, usual class: inhibitors | 320,000 compounds, 6.9% hits; note: potency is the fitted concentration of half-maximal effect; % is set by controls: 0 for no effect and ±100 for the full control effect
#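 Two parasite generations (96 h, 37 C, 5% CO2) of compound exposure in infected erythrocytes (0.05% parasitemia, 2% hematocrit). Luciferase-reporter P. falciparum; decreased luminescence indicates inhibited growth, aimed at apicoplast-acting delayed death.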
# Shiga inhibitor – inhibitors of Shiga toxin in Vero cells. Vero cells, Shiga toxin protein synthesis inhibition reporter. 290,000 compounds, 9.2% hits. AID 2315. inhibition, % at 38.7 µM; in the data active = inhibition mostly above about 28%, no sharp cut-off; inactive = mostly below about 43%; note: 0% is about no effect
# Pf growth 48h – P. falciparum growth inhibition at 48 hours (one generation); P. falciparum luciferase growth in erythrocytes, 48 h; Potency, µM (doses to about 28.7 µM), inactives show top-dose activity change, negative = inhibition, actives largely listed as inhibitors; 310,000 compounds, 5.9% hits; note: potency is the fitted concentration of half-maximal effect; % is set by controls: 0 for no effect and ±100 for the full control effect
#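 A one-generation exposure of luciferase-tagged malaria parasites in RPMI 1640/Albumax erythrocyte culture, 37 C and 5% CO2. Inhibition is inferred from decreased luminescence after adding detection reagent.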
# * = called active by the depositor; ? = inconclusive; nt = no result shown; ! = a repeat was not active; [ ] = remark or other dose. Sampled rows, rich in hits. Any-hit rate of the full collection: about 20%. Unless noted, calls come from the whole dose curve; as a rule, active = well fitted inhibition curve with a large enough effect; inconclusive = small, poorly fitted or top-dose-only effect, or another doubt; inactive = no such curve, though single readings can be large or run the other way.
SMILES,Cycloheximide cs,HCMV antiviral,Pf growth 96h,Shiga inhibitor,Pf growth 48h
O=C(CNc1cc(S(=O)(=O)N2CCOCC2)ccc1N1CCCC1)Nc1ccc(Cl)cc1F,nt,-27,nt,nt,nt
CCc1ccc(C2c3[nH]c4ccccc4c3CCN2C(=O)CNC(N)=O)cc1 (stereo unspecified),1,11,-14%,-3,?
COc1ccc(C)cc1NC(=O)C1CCCN(S(=O)(=O)c2ccc3c(c2)oc(=O)n3C)C1 (stereo unspecified),nt,-29,nt,nt,nt
COc1ccc(NC(=O)C(=O)NNC(=O)c2cccs2)cc1,15*,31,3.7µM*,10,23%
COc1ccc(/C=N/Nc2nc(C(=O)O)cs2)cc1,25*,30,0%,34*,159%
CC(C)N=C(N)N=C(N)Nc1ccc(Cl)cc1,nt,44,0.33µM*,nt,1.2µM*
COc1ccc(CCNC(=S)NC(=O)c2ccccc2)cc1C,8.4*,-26,-77%,17,-9%
O=C(Nc1ccccc1SCC1CSc2nc3ccccc3c(=O)n21)c1cccc(Cl)c1 (stereo unspecified),-5,-96*,?,8,10µM*
CC(=O)Nc1ccc(C(=O)NC2CCCC2)cc1,-3,14,21%,-15,7%
CCOc1ccc(/C=C/c2[nH]c(=O)[nH]c(=O)c2[N+](=O)[O-])cc1,-3,12,166%,nt,-3%
Cc1nn(-c2ccccc2)c(C)c1CN,-2,-12,?,-24,-11%
CN1CCC(=O)N(CCSc2ccc(Br)cc2)CC1,21*!,24,32%,50*!,0%
Cc1ccc(C(=O)Nc2cccc(S(=O)(=O)N(C)c3ccccc3)c2)o1,nt,10,13µM*,nt,8.3µM*
O=C(O)c1cc2cc(Oc3ccccc3)ccc2[nH]1,-1,-8,114%,-5,17%
CCn1c(/C=C/Nc2ccccc2)[n+](CC)c2ccc(Cl)cc21,-4,11,8.3µM*,-4,?
Cc1ccc(-n2c(-c3ccc(Br)cc3)c[n+]3c2CCc2ccc4cccnc4c2-3)cc1,-8,-104*,0.47µM*,-39,1.7µM*
COc1ccc(-n2nc3c(c2NC(=O)CBr)CSC3)cc1,-4,-13,-1%,-6,-2%
C#CC(=O)N(c1ccc(OC)c(OC)c1)C(C(=O)NC1CCCC1)c1cccs1 (stereo unspecified),-9,-99*,-9%,-26,-12%
O=C(CSc1nnc(CNC(=O)c2ccccc2F)n1-c1ccccc1)Nc1ccccc1F,nt,-5,nt,nt,nt
O=C(CSc1nc(-c2ccc(F)cc2)[nH]c1-c1ccc(F)cc1)Nc1ccc2c(c1)OCCO2,nt,-75*,nt,nt,nt
C=C(C)C1CC=C(C)/C(=N/NC(=S)Nc2ccccc2)C1 (stereo unspecified),21*,-15,54%,27,10%
CC[C@@]12CCCN3CCc4c(n(c5ccccc45)C(=O)C1)[C@H]32,nt,nt,6.4µM*,nt,?
Cc1ccc(C(=O)NNC(=O)c2ccc(NS(=O)(=O)c3cccs3)cc2)o1,nt,25,17%,nt,-3%
Cc1ccc(S(C)(=O)=O)cc1C(=O)NC(C)C1CC2CCC1C2 (stereo unspecified),-5,-16,18%,-3,24%
Nc1ccc(C#Cc2ccccc2)cc1,41*,-14,229%,64*,127%
SMILES,Cycloheximide cs,HCMV antiviral,Pf growth 96h,Shiga inhibitor,Pf growth 48h
CNC(=S)NNC(=O)c1cccn(Cc2cccc(C(F)(F)F)c2)c1=O,-6,-21,-4%,-1,0%
CCC(=O)Nc1ccc(NC(=O)c2ccc3ccccc3c2)cc1,10,-1,129%,nt,86%
Cc1ccc(N(CC(O)Cn2c3ccccc3c3ccccc32)S(C)(=O)=O)c(C)c1 (stereo unspecified),-6,-101*,nt,14,4.7µM*
Cc1[nH]n(C(N)=S)c(=O)c1N=Nc1ccc2ccccc2c1,45*,-6,4.7µM*,93*,28%
CN(C)CCOc1nc(-c2ccccc2)nc2c1oc1ccccc12,2,-77*,10µM*,-8,9.3µM*
CCCc1nnc(NC(=O)C(CC)Sc2nnc3c4ccccc4n(C)c3n2)s1 (stereo unspecified),nt,-29,nt,nt,nt
Cc1nn(CC(=O)NC(C)CCc2ccccc2)c(=O)c2nn(-c3ccccc3)c(C)c12 (stereo unspecified),-2,?,8%,-9,7%
COc1ccc(-c2ccc(C#N)c(SCC(=O)Nc3sc4c(c3C#N)CCC4)n2)cc1OC,1,-88*,?,-11,nt
COc1ccc(OC)c(-n2c(=S)[nH]c3cc(C(=O)NCCCN4CCCC4=O)ccc3c2=O)c1,5,66,37%,-7,5%
Cc1cc(C(=O)CCl)c(C)n1-c1cccc([N+](=O)[O-])c1,-1,-95*,?,-6,?
Cc1c(NC(=O)c2ccc3nsnc3c2)cccc1[N+](=O)[O-],2,9,10%,45,-20%
Cc1ccc(Cn2c(O)c(N=NC(=S)Nc3ccccc3F)c3cc(S(=O)(=O)N4CCOCC4)ccc32)cc1,7,0,1%,10,3.3µM*
COC(=O)CS(=O)(=O)c1nc2ccccc2nc1N1CCCCC1,nt,-66*,nt,nt,nt
COc1ccc(CCNC(=O)Cn2nnc(-c3ccc(Cl)cc3)n2)cc1OC,nt,-2,nt,nt,nt
CN1CCN(CCCNC(=O)Nc2ccc([N+](=O)[O-])cc2)CC1,-3,-11,-17%,9,3%[0.00184 µM]
CCNC(=O)C1(C)CCCN(C(=O)c2nc3ccccc3s2)C1 (stereo unspecified),nt,-6,nt,nt,nt
COc1ccc(-c2nnc(SCc3ccccc3F)o2)cc1,47*,54,240%,118*,nt
CCN1CCCC1CN(Cc1cc2c(C)cc(C)cc2[nH]c1=O)C(=O)NC1CCCCC1 (stereo unspecified),-6,-18,nt,-3,9.3µM*
CCOc1ccc(OCC(=O)Nc2ccc(OC)cc2[N+](=O)[O-])cc1,2,?,-6%,-3,26%
COc1cc(O)cc2occ(-c3ccc(O)cc3)c(=O)c12,13*,0,?,12,107%
Fc1ccc(C2=NC(c3cccc(C(F)(F)F)c3)=Nc3ccccc3N2)cc1,nt,-7,nt,nt,nt
C#Cc1ccc([C@H]2C=C(C(=O)NCc3ccccc3)O[C@@H](OCc3ccc(CO)cc3)C2)cc1,nt,-30,nt,nt,nt
O=C(CCCc1ccccc1)NCc1ccccc1Cl,18*,21,-7%,nt,-26%
CCCCCC(=O)Nc1cc(S(=O)(=O)O)cc2cc(S(=O)(=O)O)cc(O)c12,nt,-78*,nt,nt,nt
O=C(O)Cc1ccc(NC(=O)Nc2cccc(Cl)c2)cc1,-3,-22,71%,-9,3%
C=C(C)Cc1c(C)nc(-c2ccccc2)[nH]c1=O,18*,23,nt,38*,?
Cc1ccc2cc(CCNC(=O)c3cccc([N+](=O)[O-])c3)c(=O)[nH]c2c1C,-2,-38,?,-9,-1%
COCCN1C=C(C(=O)OC)C(c2ccc(OC)c(OC)c2)C(C(=O)OC)=C1,-2,3,nt,-2,-9%
Cc1ccc(NC(=O)C[n+]2ccn(C3=C([O-])c4ccccc4C3=O)c2)cc1,12,-25,-4%,-5,33%
